Most compounds without a hit are left out; they make up all but 4.1% or so of the library.
aSyn UTR inh: MLPCN primary screen, SNCA 5' untranslated region. hit rate 0.82% among 300,000. alpha-synuclein 5'UTR reporter, inhibitor activity. inhibition, % (tested at 7.5 µM). AID 1813; in the data active means inhibition above about 60%; inconclusive means no clear call, values can overlap the other calls;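 further: H4 neuroglioblastoma cells stably carrying SNCA 5'UTR luciferase fusion; 0% = DMSO wells and 100% = positive control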
Bfl-1 A1 inh: inhibitors of the anti-apoptotic protein A1, read as caspase activation; caspase activation, % (concentration not given with the values); hit rate 0.066% among 330,000; MEF A1-2A-BIM cells, Caspase-Glo 3/7 luminescence, 3 h; percent of clofoctol response, vehicle zero; AID 2462;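 active means over half of replicate activation scores above 10%, or exactly half above 10 with the replicate mean above 10; inconclusive means replicate mean below 10 yet half the replicates above 10; inactive means over half of replicates below 10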
CSC inhib: blocks cancer stem cells; hit rate 1.1% among 300,000; inhibition, % at 7.5 µM; AID 2717; cancer stem cell-like cells viability, luminescence; in the data active means inhibition above about 75%; inconclusive means no clear call, values can overlap the other calls; tested in HMLE shEcad cells
Beta apoptosis: blocks beta cell apoptosis; INS-1E cytokine-induced death, ATP luminescence, 48 h; percent of positive-control rescue, neutral wells zero; protection from apoptosis, % (concentration not given with the values); hit rate 0.8% among 300,000; AID 435005;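 active means Every replicate reaches about 75%, or at least half do and their mean reaches it too, limit read from the data; inconclusive means At least half of replicates reach the limit but their mean does not; inactive means Under half of replicates reach the limit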;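 further: 0% = cytokine-treated negative control wells and 100% = positive control rescue; higher means more ATP so stronger rescue from cytokine killing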
Mdm2-MdmX inh: inhibitors of human Mdm2/MdmX interaction | O15151+Q00987 | SaOS-2 split-luciferase Mdm2/MdmX complementation, luminescence | inhibition, % at 8 µM | hit rate 3% among 330,000;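 active means inhibition of at least 50% at 8 µM in the primary screen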
Target sequence (O15151 whole entry, looked up): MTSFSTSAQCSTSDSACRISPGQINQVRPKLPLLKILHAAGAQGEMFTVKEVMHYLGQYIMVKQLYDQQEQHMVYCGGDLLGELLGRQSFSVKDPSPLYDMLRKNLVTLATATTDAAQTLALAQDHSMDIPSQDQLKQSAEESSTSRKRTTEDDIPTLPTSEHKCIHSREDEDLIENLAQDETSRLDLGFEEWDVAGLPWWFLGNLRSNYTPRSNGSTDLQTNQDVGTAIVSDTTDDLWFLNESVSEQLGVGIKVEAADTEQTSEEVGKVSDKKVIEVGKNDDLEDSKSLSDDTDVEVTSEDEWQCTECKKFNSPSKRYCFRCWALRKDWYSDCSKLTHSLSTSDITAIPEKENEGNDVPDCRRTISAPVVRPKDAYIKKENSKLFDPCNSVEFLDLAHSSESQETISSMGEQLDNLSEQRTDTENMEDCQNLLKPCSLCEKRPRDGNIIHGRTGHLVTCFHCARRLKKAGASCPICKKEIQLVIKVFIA
Target sequence (Q00987 whole entry, looked up): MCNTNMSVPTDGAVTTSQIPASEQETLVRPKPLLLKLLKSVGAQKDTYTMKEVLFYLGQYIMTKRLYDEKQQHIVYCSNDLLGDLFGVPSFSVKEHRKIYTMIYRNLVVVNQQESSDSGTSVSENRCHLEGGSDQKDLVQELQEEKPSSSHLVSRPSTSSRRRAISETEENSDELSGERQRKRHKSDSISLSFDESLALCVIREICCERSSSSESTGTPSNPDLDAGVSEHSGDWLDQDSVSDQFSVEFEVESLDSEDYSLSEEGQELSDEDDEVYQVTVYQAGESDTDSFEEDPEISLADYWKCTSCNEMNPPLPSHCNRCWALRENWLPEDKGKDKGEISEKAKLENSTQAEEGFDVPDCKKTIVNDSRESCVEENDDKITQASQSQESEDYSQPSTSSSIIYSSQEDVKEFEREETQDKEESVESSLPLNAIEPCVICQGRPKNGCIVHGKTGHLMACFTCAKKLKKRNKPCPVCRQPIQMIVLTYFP
Mdm2 MdmX conf: confirmation of human Mdm2/MdmX interaction inhibitors; shares compounds with Mdm2-MdmX inh; Mdm2-MdmX binding, luminescent assay; inhibition, % at 8 µM; hit rate 55% among 10,000; AID 489028; in the data active means inhibition above about 40%
FLuc counter: counter-screen for Mdm2/MdmX inhibitors: full-length luciferase | shares compounds with Mdm2-MdmX inh | SaOS-2 full-length luciferase counterscreen, luminescence | inhibition, % at 8 µM | hit rate 77% among 6,200 | AID 504607;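 active means mean inhibition at 8 µM reaching about 37%, which flags the compound as non-specific, limit read from the data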;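 further: p53-null SaOS-2 cells with luciferase driven by a doxycycline-inducible promoter; compound on cells about two nights before reading with doxycycline added after day one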
* = called active by the depositor; ? = inconclusive; · = no result shown.

SMILES	aSyn UTR inh	Bfl-1 A1 inh	CSC inhib	Beta apoptosis	Mdm2-MdmX inh	Mdm2 MdmX conf	FLuc counter
CC(=O)Oc1ccc(CC(C(=O)O)N2C(=O)c3ccccc3C2=O)cc1 (centres undefined)	-17	0	-2	-5	12	·	·
NC(=O)C1CCN(C(=O)C2CC(=O)N(Cc3ccccc3)C2)CC1 (centres undefined)	·	0	·	-1	14	·	·
Cc1ccc(S(=O)(=O)N2CCCCC2)cc1NC(=O)Cn1cnnn1	-8	0	0	-7	23	·	·
O=C1O/C(=C/c2ccccc2)c2ccccc21	-25	0	-12	-3	18	·	·
O=c1c2cc(NC(=S)NCCN3CCCCCC3)ccc2nc2n1CCCCC2	-26	-2	13	-2	15	·	·
Cc1ccc(-n2nc(C)c(NC(=O)CCl)c2C)cc1C	-220	1	12	3	76*	88*	34
CCN1C(=O)/C(=C/C=C2/Sc3ccccc3N2CCO)SC1=S	18	0	-1	-8	70*	19	·
CCN(CC)C(=O)c1sc(N)c(C(=O)OC(C)C)c1C	-17	0	-3	·	4	·	·
CCN1C(=O)[C@H]2[C@@H](c3ccc(-c4ccc(Cl)c(Cl)c4)c(OC)c3)N3CCCC[C@@]3(C(=O)OC)[C@H]2C1=O	·	0	·	-2	66*	13	·
O=C(CCC(=O)Nc1ccc(F)cc1)N/N=C/c1ccc(Br)cc1	2	-1	-1	-1	-4	·	·
Cc1cc(C)cc(C(=O)N2CC(=O)Nc3ccccc32)c1	110*	3	51	22	58*	60*	77*
Cc1nc2cc(N3CCCCC3)c(NC(=O)c3ccncc3)cc2c(=O)n1Cc1ccc(Cl)cc1	62*	2	-4	45	89*	-3	·
Cc1ccc2c(c1)-c1nc3ccccc3cc1C2=NC1CCCCC1	·	-9	38	2	·	·	·
Cc1nnsc1C(=O)NC1CCCc2c1cnn2-c1ccccc1F (centres undefined)	1	0	-20	45	1	·	·
COc1cccc(NC(=O)Cn2nnc(C(=O)Nc3cc(Cl)ccc3OC)c2N)c1	30	0	-8	8	90*	49*	22
O=C(NCCCN1CCOCC1)c1ccc(Sc2ccccc2Cl)c([N+](=O)[O-])c1	9	-1	52	12	22	·	·
O=C(NC1CCCc2ccccc21)c1ccccc1 (centres undefined)	15	1	·	·	18	·	·
COc1cc(SC)ccc1C(=O)Nc1ccc(Br)cn1	101*	-7	-4	5	60*	48*	126*
Cc1ccccc1-c1cc(C(=O)Nc2nc3c(s2)CCCC3)c2ccccc2n1	-4	1	6	10	62*	48*	35
O=C1C(Cc2ccccc2)NC(=S)N1Cc1ccccc1 (centres undefined)	-8	0	2	-4	4	·	·
Cc1nc(N2CCN(c3ccccn3)CC2)c2c(C)c(C(=O)N3CCN(c4cccc(Cl)c4)CC3)sc2n1	34	0	5	2	25	·	·
CC(OC(=O)/C=C/c1ccc2ccccc2n1)C(=O)NCc1ccccc1 (centres undefined)	-23	0	22	-7	54*	30	·
CCN(CC)c1ccc(/C=N/NC(=O)c2cccc(S(=O)(=O)N3CCOCC3)c2)c(O)c1	129*	0	110*	75*	75*	84*	53*
CCOc1ccc(S(=O)(=O)N2CCCCC2)cc1NS(=O)(=O)c1cccs1	·	0	·	-6	21	·	·
c1ccc(CCNc2nc(-c3ccccn3)nc3ccccc23)cc1	1	0	43	96*	93*	89*	23
SMILES	aSyn UTR inh	Bfl-1 A1 inh	CSC inhib	Beta apoptosis	Mdm2-MdmX inh	Mdm2 MdmX conf	FLuc counter
CC(Oc1ccccc1)C(=O)Nc1nc(-c2ccncc2)cs1 (centres undefined)	·	0	·	-3	26	·	·
CC(C)[C@H](NS(=O)(=O)c1ccc(Cl)cc1)C(=O)OCC(=O)NCCN1C(=O)CSC1=O	6	0	-20	-8	18	·	·
CC(O)/C=C/c1ccc2ccccc2n1 (centres undefined)	-154	0	15	-11	60*	22	·
c1cc2c3c(cccc3c1)NC1(CCC3(CC1)Nc1cccc4cccc(c14)N3)N2	56	0	11	27	72*	21	·
Cc1cccnc1Nc1nc(-c2ccccn2)cs1	51	-10	101*	101*	74*	36	·
O=C(/C=C/c1cc([N+](=O)[O-])ccc1OC(F)F)Nc1cccc([N+](=O)[O-])c1	20	·	·	·	75*	23	·
Fc1ccccc1CN1CCCCCCC1	-17	0	0	2	15	·	·
COC(=O)[C@@]12CCCCN1[C@H](c1ccc(-c3cccc(Cl)c3)cc1)[C@H]1C(=O)N(C)C(=O)[C@H]12	4	0	49	5	33	·	·
C=CC(=O)Nc1ccc(N(C)c2ccnc(Nc3ccc(N4CCN(C)CC4)cc3)n2)cc1	·	·	·	·	93*	63*	16
O=C(Nc1nc(-c2ccccn2)cs1)c1ccc(S(=O)(=O)N2CCCCC2)cc1	57	0	99*	83*	88*	90*	16
COc1ccc(CCN2CC(C(=O)N(C)CC(=O)Nc3ccc(Cl)c(C(F)(F)F)c3)CC2=O)cc1OC (centres undefined)	·	·	·	·	21	·	·
CCCCNC(=O)c1sc(=S)n2c1[nH]c(=O)c1ccccc12	-4	0	27	4	24	·	·
C[C@H](NC(=O)c1nc[nH]c1C(=O)N1CCN(c2ccccc2)CC1)C(=O)OCc1ccccc1	-4	0	3	3	-10	·	·
N#CN1CCC(NS(=O)(=O)c2ccc(C(F)(F)F)cc2)CC1	·	-1	·	-1	-38	·	·
Cc1n[nH]c(=O)c2c(NC(=O)CSc3nncs3)oc(C)c12	12	1	0	·	-12	·	·
CCn1cc2nc(SCC(=O)Nc3ccc(OC)cc3OC)n(Cc3ccc(OC)cc3)c(=O)c2n1	-6	2	54	19	50*	42*	52*
CCn1cc([N+](=O)[O-])c(C(=O)N2N=C(c3ccc(O)c(OC)c3)CC2c2ccccc2O)n1 (centres undefined)	21	0	12	-4	21	·	·
COc1ccccc1NS(=O)(=O)c1cccc(-n2c(O)c(C=Nc3ccccc3C(=O)O)c3ccccc3c2=O)c1	-66	0	53	2	54*	59*	70*
Cn1nc(C(=O)Nc2cccc(S(=O)(=O)N3CCCC3)c2)c2ccccc2c1=O	·	1	·	-8	54*	2	·
